The first assay deals with LPAR3. Kind of assay: pooled miR-30 sensor sort-seq; sequence = guide strand. The conditions noted are these: shRNA.
Sequence TTCCTGTCCAGTCATCGACAGT yielded a sensor-assay potency score (higher = more potent) of -1.5.
Same read-out and setting: for ATGAGGTTGGACACTGTCCAGA the value was -1.36; for TTGGCTAATACTATCCTCTATG, -0.824; for TTAAACATCAGGAATACATAGG, -0.219.
With TTCTGTTTTTGATCACTGCCGC, the sensor-assay potency score (higher = more potent) was -0.331.
On the same count and under the same terms, as for TTCCTCTTGACGTACACGTAGA, the figure is -0.848.
The same measure, in the same setting: as for TTGACAGTCAAAGTTTTTGAAA, the figure is -1.6.
TTGTAGGAGTAGATGATGGGGT: the sensor-assay potency score (higher = more potent) was -0.155.
For the sequence TAAATTAGCCAACAGGTAGTAG, the sensor-assay potency score (higher = more potent) is -0.542.
The sequence TTGCAGACTGCACCTTGGCTAA returned a sensor-assay potency score (higher = more potent) of -1.28.
In turn, TTGACGTACACGTAGATCCGCA had a sensor-assay potency score (higher = more potent) of 0.439.
Still for that read-out and setting: as for TAAGACAGTCATCACCGTCTTC, the figure is -0.295.

In the next assay the target is LRCH2. The description is as above. The conditions noted are these: shRNA.
TTCATTGCCACTTGAACTCTTC yielded a sensor-assay potency score (higher = more potent) of 0.503.
Still for that read-out and setting: for TTGCAATGGATTGTTATCCAAA the value was -1.31; for TTCATCTATTTGATCCTTCTGA, 0.249; for TATCCATTCTGCAACATGCTTG, -0.471.
Still for that read-out and setting: as for TACTTGTAAATGATGCAGCTTT, the figure is 0.0854; as for TTGTTCATCTATTTGATCCTTC, 0.648.
Still for that read-out and setting: for TTCTTCTCATTGTAAATCCTGG the value was -0.64; for TTTATTATTACTGACGACCAAA, -1.09.
In turn, TATTACTTGTAAATGATGCAGC showed a sensor-assay potency score (higher = more potent) of 0.387.
Still for that read-out and setting: for TTTATTACAAGAGAAATCCAGC the value was -0.214; for TTAAACATATCTGTGCTGGTGG, 0.402.
For the sequence TTCATCTGCTGAGACACTCTTT, the sensor-assay potency score (higher = more potent) came to 0.135.

Another assay concerns the target LRRC14. Described as above. The conditions noted are these: shRNA.
Consider TGGCACTGCAGCACCTGCCGTG, for which the sensor-assay potency score (higher = more potent) was -0.778.
TTGAGGTGGGCAGCATGTGGGC had a sensor-assay potency score (higher = more potent) of -1.24.
Still for that read-out and setting: for TTCCACACCATCATCCAAGAGG the value was -1.09; for TCACGCAGACAGGTGAAGCGGC, -0.746; for TACGGCAGCAGTACAGTCCCAC, -0.572.
Same read-out and setting: as for ATGCACATAGTGGAGCCGCAGG, the figure is -1.72; as for TTGTCCATGAAGGCCACCTTGA, -1.21.
The sequence TTGAAGCGCAGGTCCACGCGGC showed a sensor-assay potency score (higher = more potent) of -0.0617.
The same measure, in the same setting: for TAGCGGAAGTTGTCCTCGCCAT the value was -0.494; for TAGCAGTCCACAGGGAAGGGGT, -0.698; for TTGTCCTCGCCATCCACGGAGG, -1.48.
Regarding TACCACTGTCTTCTTGTCCATG, the sensor-assay potency score (higher = more potent) is -0.472.

The values above are taken from the OligoGym collection.
Note: reference of the scale not given here.
